Our source for the z-score values is PubChem BioAssay AID1259389 (Center for Chemical Genomics, University of Michigan, 2018).

The structures appear in SMILES notation. Among all 100,000 compounds or so, about 620 (0.62%) were called active. Rule for the calls: active = z-score of 3 or more in at least 2 runs; inactive = the rest. Many of the other results were omitted from the sample, so actives are more common in it than they were.

A short description of the assay: TAR RNA-Tat peptide displacers, HIV-1, primary screen, biochemical, FRET, FAM/TAMRA-labeled Tat (AID 1259389). To be noted: HIV-1 TAR RNA, Tat peptide displacement FRET; stronger effect = higher value.
Consider `O=C(O)C1CSC(c2cccnc2)N1` (stereo not given), for which the z-score was 3.48 (active). With `CC(=O)N[C@H]1CN2CC[C@H](O)[C@@H]2[C@@H](O)[C@@H]1O`, the z-score is 0.34 (inactive). On to `CCC(CC)n1[nH]c(=O)c2c1NC(=O)CSC2c1ccc(Br)cc1` (stereo not given), for which the z-score is 0.25 (inactive). For `C#CCOc1ccc(C2SCC(=O)Nc3n[nH]c(C)c32)cc1OC` (stereo not given), the z-score was 1.62 (inactive).

For the compound `Cc1nn2c3cc(N4CCNCC4)ccc3nc2c2ccccc12`, the z-score is 3.84 (active). On to `CC(C)(C)[C@]1(O)C[C@@H]2OC(=O)C[C@@]23C(=O)O[C@@H]2OC(=O)[C@H](O)[C@]213`, for which the z-score is 2.75 (inactive). Then `c1ccc2sc(N3CCNCC3)nc2c1`, with -0.36 (inactive); and `CN1CC=C(c2noc(CCC(=O)Nc3ccc(Cl)cn3)n2)CC1`, with 1.39 (inactive); and `CCC1c2cccn2-c2ccccc2CN1C(=O)Nc1ccc(F)c(Cl)c1` (stereo not given), with 1.12 (inactive). On to `C=CCOc1ccc(C2SCC(=O)Nc3n[nH]c(C)c32)cc1` (stereo not given), for which the z-score is 1.1 (inactive).
